Bioassay records deposited in PubChem BioAssay by The Scripps Research Institute Molecular Screening Center.
An excerpt weighted towards active compounds, which were near 2.8% of everything screened.
Fam108B counter = counter-screen for RBBP9 inhibitors: inhibitors of mouse Fam108B; recombinant Fam108B, FP-Rh probe fluorescence polarization; inhibition, % at 9.51 µM; 300,000 tested, 0.33% active; AID 1947;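 active = inhibition above the screen mean inhibition plus 3 SD, computed separately per campaign, cut at about 18% in these data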;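 also: inhibitors lower polarization as less probe binds the enzyme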
PAFAH2 inh = inhibitors of human PAFAH2 | Q99487 | recombinant PAFAH2, FP-rhodamine activity probe, fluorescence polarization | inhibition, % at 3.39 µM | 340,000 tested, 0.99% active | AID 492956;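 active = inhibition above the mean over all tested compounds plus 3 SD, cut at about 30% in these data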;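 also: inhibitors block probe labeling of enzyme so polarization drops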
PME-1 primary = PME-1 (human) inhibition | recombinant PME-1, FP-Rh probe fluorescence polarization | inhibition, % at 5.9 µM | 320,000 tested, 0.53% active | AID 2130;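 active = inhibition above the campaign mean of all compounds plus 3 SD, cut at about 26% in these data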;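 also: competitive labeling of PME-1 active site by serine hydrolase directed probe; inhibitors block probe labeling so polarization falls and inhibition rises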
PAFAH1B3 FP inh = PAFAH1B3 (human) inhibition. Q15102. recombinant PAFAH1B3, FP-rhodamine probe, fluorescence polarization. inhibition, % at 3.39 µM. 340,000 tested, 0.28% active. AID 492972;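 active = inhibition above the screen-wide average of all tested compounds plus 3 SD, cut at about 25% in these data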
PAFAH1B2 FP inh = inhibitors of human PAFAH1B2 | P68402 | recombinant PAFAH1B2, FP-rhodamine activity probe, fluorescence polarization | inhibition, % at 3.39 µM | 340,000 tested, 1.2% active | AID 492953;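 active = inhibition above the mean of all tested compounds plus 3 SD, cut at about 24% in these data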
pPAFAH inh = inhibitors of human plasma PAF acetylhydrolase (pPAFAH); Q13093; 330,000 tested, 1.5% active; recombinant pPAFAH, FP-rhodamine probe fluorescence polarization; inhibition, % at 3.39 µM;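 active = inhibition above the mean inhibition across the screen plus 3 SD, cut at about 25% in these data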;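 also: inhibitors block binding of the rhodamine activity-based probe so polarization drops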
Target sequence (Q13093 whole entry, looked up): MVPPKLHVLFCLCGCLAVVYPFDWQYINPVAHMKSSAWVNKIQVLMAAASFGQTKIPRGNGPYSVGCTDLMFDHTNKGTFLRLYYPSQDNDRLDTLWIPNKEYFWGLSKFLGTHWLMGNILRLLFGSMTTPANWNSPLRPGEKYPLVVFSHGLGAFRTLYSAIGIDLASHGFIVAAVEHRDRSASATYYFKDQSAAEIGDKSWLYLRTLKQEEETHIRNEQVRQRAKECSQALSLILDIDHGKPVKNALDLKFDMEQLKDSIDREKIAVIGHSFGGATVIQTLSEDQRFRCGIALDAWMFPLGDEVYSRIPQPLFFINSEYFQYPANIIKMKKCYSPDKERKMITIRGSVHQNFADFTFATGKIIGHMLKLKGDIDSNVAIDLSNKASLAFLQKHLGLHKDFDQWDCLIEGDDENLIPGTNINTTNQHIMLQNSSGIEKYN
A number is an active result; . = inactive; / = no result shown.

SMILES	Fam108B counter	PAFAH2 inh	PME-1 primary	PAFAH1B3 FP inh	PAFAH1B2 FP inh	pPAFAH inh
COc1ccc(C=O)c(OCc2cn(CC(=O)c3ccc(O)cc3)nn2)c1	/	.	/	.	.	/
CCCCNc1ccc2c3c(cccc13)C(=O)N(CCCC)C2=O	/	34.0	/	30.7	.	/
COc1ccc(CCN2CC(C(=O)NCCc3ccc(C)cc3)CC2=O)cc1OC (centres undefined)	.	.	.	.	.	29.4
N#CC1=C(c2ccc(-c3ccccc3)cc2)COC1=O	.	.	.	.	.	26
N#Cc1c(SC(C(=O)O)c2ccccc2)nc2c(c1-c1cccs1)CCCC2 (centres undefined)	.	.	.	.	26.9	.
CC(C)(C)c1ccc(C(CC(=O)O)NC(=O)C23CC4CC(CC(C4)C2)C3)cc1 (centres undefined)	.	.	.	.	26	31
FC(F)(F)c1cccc(-c2ccn3ncnc3n2)c1	.	.	.	.	.	.
O=C1c2ccc([N+](=O)[O-])cc2C(=O)N1c1ccc(Cl)cn1	.	.	.	.	.	.
O=C(COC(=O)/C=C/c1ccc(C(F)(F)F)cc1)NC1CCCC1	.	.	.	.	.	.
O=S(=O)(Nc1cccc(CO)c1)c1cccs1	.	/	.	/	/	.
Cc1ccc(Nc2c(-c3ccccn3)nc3ccc(C)cn23)cc1	.	.	.	.	.	28.1
CC(C)COc1ccc(C/C(N)=N/n2cnnc2)cc1	.	.	.	.	.	.
CCOc1ccc(/C=C/C2=Cc3c(sc(NC(=O)CSc4n[nH]c(N)n4)c3C#N)C(C)(C)C2)cc1	.	.	.	.	.	.
CCOC(=O)c1c2c(n(C)c1COC)C(=O)C(=O)c1ccc(Br)cc1-2	29	/	.	/	/	.
CC(=O)c1ccc(NS(=O)(=O)c2ccc(CC(C)C)cc2)cc1	.	.	.	.	28	.
Cc1c(NC(=O)CSc2nnc(C(C)N(C)C)n2-c2ccccc2)c(=O)n(-c2ccccc2)n1C (centres undefined)	/	.	/	.	.	/
Cc1ccc(-c2cc(-c3ccc(Cl)cc3)c(C#N)c(N)n2)o1	.	.	.	.	.	25
Cc1sc(NC(=O)c2sc3nc4c(C)cccc4cc3c2N)c(C#N)c1C	.	.	.	.	.	27.2
COC(=O)c1cc(C(=O)OCC(=O)NC2CCCC2)cc([N+](=O)[O-])c1	.	.	.	.	.	.
Nc1[nH]n(-c2ccccc2)c(=O)c1N=Nc1ccccc1	.	.	.	.	.	.
O=C(COC(=O)c1ccc(O)cc1)Nc1ccc(Cl)cc1	.	/	.	/	/	27.3
COC(=O)c1cc(CNC(=O)c2sccc2-c2ccccc2)ccc1OC	.	.	.	.	.	.
Cc1cccc(Nc2nnc(SCC(O)=C(C#N)c3nc4ccccc4[nH]3)s2)c1	/	.	/	.	26	/
COC(=O)c1ccsc1NS(=O)(=O)c1ccccc1	.	.	.	.	.	28
CCOC(=O)c1c(NC(=O)C2C3CCC(O3)C2C(=O)O)sc2c1CCCC2 (centres undefined)	.	.	.	.	.	.
SMILES	Fam108B counter	PAFAH2 inh	PME-1 primary	PAFAH1B3 FP inh	PAFAH1B2 FP inh	pPAFAH inh
COc1ccc(Oc2coc3cc(OC(=O)N4CCOCC4)ccc3c2=O)cc1	.	.	.	.	.	34
O=C(Nc1cc([N+](=O)[O-])ccc1F)c1ccc2ccccc2c1	.	.	.	.	.	.
Cn1c(=O)c2[nH]c(C3CC3)nc2n(C)c1=O	/	.	/	.	.	/
CCn1c(N2CCN(C(c3ccccc3)c3ccccc3)CC2)nc2c1c(=O)[nH]c(=O)n2C	/	.	/	.	.	/
CCC(=O)c1ccc(OCC(=O)OCC(=O)Nc2c(C)n(C)n(-c3ccccc3)c2=O)cc1	.	.	.	.	.	.
O=C(/C=C/c1ccccc1)CC(O)(c1ccccc1)C(F)(F)F (centres undefined)	.	.	.	.	54.8	.
CCn1c(=O)c(=O)n(CC)c2cc(S(=O)(=O)Nc3ccc(C)cc3)ccc21	.	.	.	.	.	26
COC(=O)c1c(NC(=O)C2C3CCC(O3)C2C(=O)O)sc2c1CCCCCC2 (centres undefined)	.	.	.	.	50	.
O=C(O)C1Nc2c(C(=O)N3CCOCC3)cccc2C2C=CCC12 (centres undefined)	.	.	.	.	.	.
COc1cc(C(=O)N/C(=C/c2ccc(F)cc2)C(=O)NC(C(=O)O)c2ccccc2)cc(OC)c1OC (centres undefined)	.	.	.	.	.	.
COc1ccc(-c2sc(Nc3ccc(F)c(F)c3F)nc2CCC(=O)NN)cc1	.	.	30	.	.	.
COc1ccc(CCNC(=O)COC(=O)c2cc(S(=O)(=O)N3CCCC3)ccc2O)cc1	/	.	.	.	.	.
O=C(NCc1ccccc1)C1(c2cccc(F)c2)CCCC1	.	.	.	.	26	.
Oc1ccccc1C1NN=C(c2ccccc2)S1 (centres undefined)	.	49.5	.	.	.	.
COc1ccc(S(=O)(=O)Nc2ccc(-n3cccc3)cc2)cc1	.	.	.	.	.	28
Cc1ccc(S(=O)(=O)NCC2(c3ccccc3)CCOCC2)cc1	.	.	.	.	26	.
Cc1ccc(-n2c(SCC3CNC(=O)O3)nnc2-c2ccccc2)cc1C (centres undefined)	.	/	.	/	/	.
O=C(CSc1nc2nn(-c3ccccc3)c(=O)c-2c2n1CCCCC2)c1ccc(OC(F)F)cc1	/	.	/	.	.	.
CC(O)c1nc2ccccc2n1Cc1ccccc1 (centres undefined)	.	.	.	.	.	.
CCOC(=O)c1c(-c2ccc(-c3ccccc3)cc2)csc1NC(=O)C1C2CCC(O2)C1C(=O)O (centres undefined)	.	.	.	.	.	28.4
N=c1c[n+](-c2ccc(Cl)cc2)[n-]o1	.	.	.	.	31.4	.
C#CCOCCOCCOCCNc1nc(N2CCN(C(=O)CCCCCCCCCCNC(=O)Cn3cc(C[C@@H](C)O)nn3)CC2)nc(N2CCN(C(=O)CCCCCCCCCCNC(=O)[C@@H](CCC(=O)O)n3cc(CCCCCN)nn3)CC2)n1	.	.	.	.	.	.
CC(C)c1c(C(=O)N/N=C/c2ccc3c(c2)OCO3)nnn1-c1nonc1N	.	.	.	.	.	.
COc1cc(OC)cc(C(=O)OCC(=O)Nc2cccc(S(=O)(=O)NC3=NCCCCC3)c2)c1	/	.	/	.	.	.
O=C(COC(=O)CCc1ccccc1)Nc1ncc(Cl)cc1Cl	.	.	.	.	.	25.9
Cc1ccc(NC(=O)COC(=O)C2=COCCO2)c([N+](=O)[O-])c1	.	.	.	.	.	.
O=C1CSC(c2ccccc2)N1c1cccnc1 (centres undefined)	.	.	.	.	.	.
CCN(CC)S(=O)(=O)c1ccc(/C=C/C(=O)OCC(=O)Nc2ccc(C(N)=O)cc2)cc1	.	.	.	.	.	.
